From PubChem
HCMV antiviral – human cytomegalovirus inhibition. activity change, negative = inhibition, % at 57.5 µM. 410,000 tested, 4.5% active. HFF cells, HCMV-luciferase reporter, 72 h; stronger effect = lower value; in the data active = activity change below about -60%; inconclusive = no clear call, values can overlap the other calls; inactive = above about -39%
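Luciferase read-out from HCMV-luciferase-infected HFFs (MOI 1 PFU/cell) 72 h post infection at 37C; compounds added after 16 h cell attachment; activity normalized between buffer-only basal and Salinomycin (10uM) inhibitor controls.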
Pf growth 96h – P. falciparum growth inhibition at 96 hour, primary screen for plastid delayed-death inhibitors. 320,000 tested, 6.9% active. Potency, µM (doses to about 28.7 µM), usual class: inhibitors. P. falciparum luciferase reporter growth, 96 h
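Two parasite generations (96 h, 37 C, 5% CO2) of compound exposure in infected erythrocytes (0.05% parasitemia, 2% hematocrit). Luciferase-reporter P. falciparum; decreased luminescence indicates inhibited growth, aimed at apicoplast-acting delayed death.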
HCV inhibitor – HCV inhibition | Huh7.5.1 HCVcc-Cre infection, luciferase reporter, 44 h | Potency, µM (series often up to 41.8 µM), usual class: inhibitors | 340,000 tested, 3.4% active | AID 651820
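1,000 cells/well; 4 h culture; + compound; + HCVcc-Cre (~0.5 moi); 44 h; luciferase substrate, RT 15 min; read 15 sec.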
Pf growth 48h – P. falciparum growth inhibition at 48 hours (one generation). P. falciparum luciferase growth in erythrocytes, 48 h. Potency, µM (doses to about 28.7 µM), actives largely listed as inhibitors. 310,000 tested, 5.9% active
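Firefly luciferase activity from engineered P. falciparum reports growth; inhibitors lower the luminescent signal. Cultures contained 2% hematocrit erythrocytes at 0.1% final parasitemia.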
HCV inh confirm – HCV inhibition, cherry-pick confirmation. 640 tested, 78% active. Potency, µM (highest dose often 41.8 µM), actives largely listed as inhibitors. shares compounds with HCV inhibitor. HCVcc-Cre infectious virus cell assay, luciferase, inhibition. AID 720575; also: nearly all actives have a fitted effect of over 80% in size
HCV host tox – host cell cytotoxicity counter-screen for HCV inhibitors; shares compounds with HCV inhibitor; AID 720576; Potency, µM (top dose mostly 41.8 µM), hits mostly inhibitors; 640 tested, 22% active; HCV host cell line cytotoxicity counterscreen;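 also: 44 h compound exposure; nearly all actives have a fitted effect of over 55% in size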
A number is an active result; - = inactive; ? = inconclusive; . = no result shown; [ ] = dose if it differs, or a comment. Compounds with a hit are over-represented: about 13% of the library has one in this group of screens. Unless noted, calls follow the shape of the dose curve; as a rule, active = well fitted curve in the direction sought with a large enough effect; inconclusive = small, poorly fitted or top-dose-only effect, or another doubt; inactive = no such curve, though single readings can be large; an effect the other way counts as inactive or inconclusive.

SMILES | HCMV antiviral | Pf growth 96h | HCV inhibitor | Pf growth 48h | HCV inh confirm | HCV host tox
Cc1ccc(NC(=O)C(=O)NCC(c2cccnc2)N2CCc3ccccc3C2)cc1 (configuration not stated) | - | . | . | . | . | .
CCc1ccccc1Nc1cc(C(=O)NC(C)c2ccccc2)c2ccccc2n1 (configuration not stated) | - | . | . | . | . | .
c1ccc(C(c2nnnn2Cc2cccs2)N2CCN(C3CCCC3)CC2)cc1 (configuration not stated) | - | -[5.75 µM] | - | ? | . | .
CN[C@H]1[C@@H](O)[C@@H](NC)[C@@H]2O[C@@]3(O)C(=O)C[C@@H](C)O[C@H]3O[C@H]2[C@H]1O | . | - | . | - | . | .
CCOC(=O)c1c(CN2CCN(CCO)CC2)n(C)c2cc(Br)c(OC)cc12 | - | - | 2.8µM | 10µM | 10µM | -
Cc1ccc(N(C(=O)CCl)C(C(=O)NC2CCCCC2)c2cccnc2)cc1C (configuration not stated) | -99 | ? | 0.89µM | ? | 0.5µM | 0.4µM
CCC(=O)c1cc2c(cc1NC(=O)c1ccccc1)OCCO2 | - | - | 4µM | . | 4µM | -
C=C(C(=O)O)C(CCCCCC)C(=O)O (configuration not stated) | - | - | 0.63µM | - | - | -
O=S1(=O)c2ccc(Br)cc2N2CCC[C@@H]2CN1Cc1ccc(Cl)cc1 | - | . | 8.9µM | . | ? | -
Cc1ccc(CN(Cc2ccccc2)C(=S)Nc2ccccc2C)o1 | - | ? | 3.2µM | ? | - | -
Nc1ccn([C@@H]2O[C@H](C(=O)N3CCCN(Cc4ccccc4F)CC3)[C@@H](O)[C@H]2O)c(=O)n1 | - | . | . | . | . | .
COc1cc(Nc2nc(SCc3ccccc3Cl)nc3ccccc23)cc(OC)c1 | - | . | . | . | . | .
CCOC(=O)c1cc2c(=O)n3ccccc3nc2n(Cc2ccco2)c1=NC(=O)c1ccc(OC)cc1OC | - | ? | ? | ? | ? | -
COc1ccc(NC(=O)c2cccc(S(=O)(=O)N3CCN(c4ccccc4)CC3)c2)c(OC)c1 | - | ? | ? | 10µM | 22µM | -
COc1cc(NC(C)CCCN)c2ncccc2c1Oc1ccccc1 (configuration not stated) | - | 2.1µM | 7.9µM | ? | 20µM | -
CCC(C(=O)NCc1ccccc1)n1ncn2c(cc3occc32)c1=O (configuration not stated) | - | . | . | . | . | .
Fc1ccc(C(c2nnnn2Cc2cccs2)N2CCN(C3CCCC3)CC2)cc1 (configuration not stated) | - | . | ? | ? | - | -
Cc1ccccc1COC(=O)c1ccc(-c2nnn(Cc3ccccc3F)n2)cc1 | - | . | . | . | . | .
O=C(CCc1nnc2n(Cc3ccc(Cl)cc3)c(=O)c3ccccc3n12)N1CCN(c2ccccn2)CC1 | . | ? | 3.5µM | ? | 4µM | -
O=C(O)c1ccc2c(c1)C(=O)N([C@H](Cc1ccc(O)c(O)c1)C(=O)O)C2=O | . | - | . | - | . | .
Cc1ccc(NCC(=O)N/N=C/c2ccc(C(=O)O)cc2)cc1 | - | ? | - | - | . | .
O=C(OCC12CC3CC(CC(C3)C1)C2)c1ccc(NCc2cc(O)ccc2O)cc1 | -77 | . | 1.6µM | . | 4µM | 10µM
O=C(/C=C/c1ccccc1Cl)NCc1ccccc1 | - | - | ? | - | . | .
O=C(COc1ccc(Nc2ccccc2)cc1)Nc1ccncc1 | - | - | ? | - | . | .
COC(=O)C1=C(c2ccc(-c3ccccc3)c(F)c2)C[C@@H]2CC[C@H]1N2C(=O)NCc1cccc2ccccc12 | - | 1µM | ? | 1.2µM | 11µM | -
SMILES | HCMV antiviral | Pf growth 96h | HCV inhibitor | Pf growth 48h | HCV inh confirm | HCV host tox
CC#CCOC(=O)c1c(C)nc2sc3c(c2c1N)CCC(O)C3 (configuration not stated) | ? | ? | 7.1µM | ? | 22µM | ?
CC(=O)N[C@@H](Cc1ccc(O)cc1)CN1C(N)=NC[C@@H]1CC(C)C | - | - | - | - | . | .
NCCC(O)(P(=O)(O)O)P(=O)(O)O | . | - | . | - | . | .
COc1ccc(C(CNC(=O)c2cccc(NS(=O)(=O)c3ccccc3)c2)N2CCCC2)cc1 (configuration not stated) | - | . | - | . | . | .
CNS(=O)(=O)c1cn(CC(=O)Nc2ccc(C(C)=O)cc2)cc1S(=O)(=O)NC | - | . | . | . | . | .
CCn1cc(/C=C/c2cc[n+](C)cc2)c2ccccc21 | -97 | 0.21µM | 2.5µM | 0.37µM | 1.8µM | 4µM
COc1cc(-c2nnc(COC(=O)c3ccc([N+](=O)[O-])o3)o2)cc(OC)c1OC | - | . | . | . | . | .
COc1ccc(C(=O)NNC(=O)C(NC(=O)c2ccccc2NC(=O)c2ccco2)C(C)C)cc1 (configuration not stated) | - | - | - | - | . | .
Cc1ccc(NCC(=O)N/N=C\c2ccc([N+](=O)[O-])o2)cc1 | -82 | 5.2µM | 3.2µM | ? | 14µM | ?
CC(C)n1cc(/C=C(\C#N)S(=O)(=O)c2ccccc2)c2ccccc21 | - | - | 8.9µM | ? | ? | -
CCOC(=O)c1c(C)n(C)c2cc(Br)c(OC)cc12 | - | - | 7.9µM | - | 14µM | -
CCC(CO)Oc1cc(NC(=O)c2ccc(C)cc2)c2ncn(C(C)C)c2c1 (configuration not stated) | - | - | ? | ? | ? | -
COc1cc(NC(=O)c2ccc(COc3ccccc3Br)o2)cc(OC)c1OC | - | - | 5µM | ? | 11µM | -
Cc1ccc(C)c(CNC(=O)C2CCN(c3nc4ccccc4nc3C(F)(F)F)CC2)c1 | - | . | . | . | . | .
Cc1cc(C[n+]2ccccc2)c2nsnc2c1 | ? | . | ? | 2.1µM | 3.5µM | 13µM
CCCC(=O)NC(=S)Nc1ccc(N2CCN(C(=O)c3cccs3)CC2)cc1 | - | -[5.75 µM] | 0.79µM | ? | ? | -
O=C(Nc1ccc(N2CCCC2)c(Cl)c1)c1cccs1 | - | ? | ? | ? | . | .
CC(=O)Nc1ccc(Nc2cc(C(C)C)nc3c(-c4ccccc4)c(C)nn23)cc1 | ? | 13µM | 2.5µM | ? | 14µM | -
Fc1ccc(-c2csc(-c3nc(-c4ccc(Br)s4)cs3)n2)cc1 | - | . | . | . | . | .
COc1cc(OC)c(NC(=O)C(=O)CC(=O)c2ccc(C)cc2C)cc1Cl | - | 3.3µM | 3.5µM | ? | 14µM | -
CC(=O)c1ccc(OC2(C)CCN(CCOc3ccc(C)cc3)C2)cc1 (configuration not stated) | - | . | . | . | . | .
COc1ccc(NCc2cc3ccc(OC)cc3n(CC(=O)Nc3ccc(C)c(C)c3)c2=O)cc1 | - | . | . | . | . | .
COc1cccc(CNCCSc2nnnn2C)c1OCc1ccccc1 | - | . | . | . | . | .
Cc1ccc2c(c1)C1CN(C)CCC1N2C(=O)c1ccco1 (configuration not stated) | - | . | - | - | . | .
CCC(=O)N(Cc1ccco1)c1nc(-c2ccccc2)cs1 | - | ? | ? | - | ? | -
CC(C)[N+]1(C)[C@@H]2CC[C@@H]1CC(OC(=O)C(CO)c1ccccc1)C2 (some centres not stated) | - | - | - | - | . | .
CCC[C@@H]1NC(=O)CNC(=O)[C@H](Cc2ccccc2)NC(=O)[C@H]([C@H](C)O)NC(=O)[C@H](CCC(N)=O)NC(=O)C(C(C)C(C)Cl)NC(=O)[C@H](CC(C)C)N(C)C(=O)[C@H](C)NC(=O)CC(O)C(NC(=O)[C@@H](CC(C)C)NC=O)C(C)OC1=O (some centres not stated) | - | . | . | . | . | .
COc1ccccc1Nc1nn2c(=O)c3ccc(C(=O)NC4CCC(C)CC4)cc3nc2s1 (configuration not stated) | - | . | . | . | . | .
